In PubChem BioAssay AID1745849 (National Center for Advancing Translational Sciences (NCATS), 2022):
In all, about 2,100 compounds went through this assay and about 320 (15%) were called active. Roughly 52% stayed inconclusive and do not appear here. Calls follow the shape of the dose curve; as a rule, active = well fitted cell-killing curve with a large enough effect; inconclusive = small, poorly fitted or top-dose-only effect, or effect the other way; inactive = flat fitted curve, though single readings scatter. Some of the results follow. Entries that show only a call come without a potency.

Assay: Viability Counterscreen for CMV-Luciferase Assay of Inhibitors of ATXN expression; also: nearly all actives have a fitted effect of over 55% in size
Settings: HEK-293 CMV-luciferase cells viability, protease fluorescence, 24 h
In short: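 Dosing on CMV-luciferase HEK-293 cells for 24 hr, 37 °C. Luminescence read with SteadyGlo; cytotoxicity measured first as Gly-Phe-AFC protease fluorescence, 25 uM final substrate, 30 min.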
Potency is read from the fitted curve at half-maximal effect.

| SMILES | Potency |
| --- | --- |
| O=[N+]([O-])c1ccc(O)c2ncccc12 | 10 µM (active) |
| Cc1ccc2nc(N(CCCN(C)C)C(=O)c3ccc(S(=O)(=O)N4CCCCCC4)cc3)sc2c1 | inactive |
| COc1ccc(-c2n(CC(=O)OC3CC(C)CCC3C(C)C)c3ccccc3[n+]2C)cc1 (configuration not stated) | 7.94 µM (active) |
| O=S(=O)(Nc1cccc2cccnc12)c1ccccc1 | inactive |
| CN(C)CCCN(C(=O)CCc1ccccc1)c1nc2ccc(Br)cc2s1 | 22.4 µM (active) |
| CCn1cc(C(=O)NCc2cccc(F)c2)c(=O)c2cc(F)c(N3CCN(C(=O)c4ccco4)CC3)cc21 | 22.4 µM (active) |
| Cn1c(COc2ccc(Cl)cc2)nnc1SCc1ncc(-c2ccccc2)o1 | inactive |
| COc1ccc(C(=O)N/N=C/c2ccc(N(C)c3ccccc3)cc2)cc1 | inactive |
| O=C(c1ccc(Cl)s1)N1CCN(c2nc3ccccc3s2)CC1 | inactive |
| COc1cccc(NC(=O)/C=C/c2ccc(S(=O)(=O)N3CCOCC3)cc2)c1 | inactive |
| O=C(NC1CCN(Cc2ccccc2)CC1)c1cccc(S(=O)(=O)Nc2ccc(SC(F)F)cc2)c1 | inactive |
| COc1ccc(N2CCN(c3ccnc4cc(Cl)ccc34)CC2)cc1 | inactive |
| CC(C)(C)OC(=O)CNC(=O)c1[nH]cnc1C(=O)Nc1ccc(CNC(=O)OC(C)(C)C)cc1 | inactive |
| S=C(NCc1ccc(Cl)cc1Cl)NC1CCCCC1 | inactive |
| Cn1cc(SCC(=O)Nc2nc3ccccc3s2)c2ccccc21 | inactive |
| NNc1ncnc2scc(-c3ccc(Cl)cc3)c12 | inactive |
| COc1ccc([C@@]2(C(C)C)ON(c3ccccc3C(F)(F)F)C2=O)cc1 | inactive |
| O=C(NNCc1ccccc1)c1ccccc1 | inactive |
| O=C(CN1C(=O)c2ccccc2S1(=O)=O)c1ccc(O)c(O)c1 | inactive |
| CC(C(=O)c1ccc(-c2ccccc2)cc1)[n+]1cccc(NC(=O)c2ccccc2)c1 (configuration not stated) | inactive |
| CCc1c(C)nc2ncnn2c1N1CCC(C(=O)Nc2ccc(C)cc2)CC1 | inactive |
| Cc1ccnc(NC(c2ccccc2)c2ccc3cccnc3c2O)c1 (configuration not stated) | inactive |
| O=C(c1ccc(Cn2c(=S)[nH]c3ccccc3c2=O)cc1)N1CCN(c2ccccn2)CC1 | inactive |
| COc1cc([N+](=O)[O-])cc(/C=N/NC(=O)c2ccc(NC(=O)c3ccc(C)cc3)cc2)c1O | 1.41 µM (active) |
| CC(C)CC(NC(=O)c1ccc(Cl)cc1)C(=O)OCC(=O)c1ccc2c(c1)NC(=O)CO2 (configuration not stated) | 14.1 µM (active) |
| CN(C)c1ccc(C(=O)N/N=C/c2cc(Br)cc(Br)c2O)cc1 | inactive |
| Cc1cccc(CN2C(=O)/C(=C\c3ccc(C(=O)NCCN4CCOCC4)cc3)Sc3ccccc32)c1 | inactive |
